Compound in this test: ClCC(=O)N1CCCC1=O
The experiment in a line: log2 ratio of Biotin-Ahx-Ub-VS probe labelling (fragment/DMSO); higher = less target engagement (more negative = stronger competition), active = hit call of the paper (q ≤ 0.05, log2 ratio ≤ -1). To be noted: compound concentration: 200 uM; treatment time: 3 h. On the procedure: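 Competitive ABPP in HEK293T cell lysate. Lysates were treated with each chloroacetamide fragment at 200 µM for 3 h, then with Biotin-Ahx-Ub-VS (0.5 µM, 1 h), NeutrAvidin-enriched and analysed by diaPASEF LC-MS/MS. Protein LFQ was median-normalised; average log2 ratio is fragment/DMSO from an unpaired t-test (n=3 treated, n=44 DMSO). Hits: q ≤ 0.05, log2 ratio ≤ -1, unique peptides ≥ 2.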
Chain of UniProt Q9Y5K5 (Q9Y5K5 whole entry): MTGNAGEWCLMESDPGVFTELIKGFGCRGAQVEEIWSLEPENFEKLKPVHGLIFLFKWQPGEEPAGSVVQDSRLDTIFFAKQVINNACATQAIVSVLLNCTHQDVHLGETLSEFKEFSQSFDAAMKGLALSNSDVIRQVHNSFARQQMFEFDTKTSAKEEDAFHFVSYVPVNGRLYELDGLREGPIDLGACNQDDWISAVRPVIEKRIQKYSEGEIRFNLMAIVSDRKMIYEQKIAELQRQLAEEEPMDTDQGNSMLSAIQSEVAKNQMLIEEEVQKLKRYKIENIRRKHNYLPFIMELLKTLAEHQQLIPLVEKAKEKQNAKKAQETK
Chain of UniProt Q9P275 (Q9P275 whole entry): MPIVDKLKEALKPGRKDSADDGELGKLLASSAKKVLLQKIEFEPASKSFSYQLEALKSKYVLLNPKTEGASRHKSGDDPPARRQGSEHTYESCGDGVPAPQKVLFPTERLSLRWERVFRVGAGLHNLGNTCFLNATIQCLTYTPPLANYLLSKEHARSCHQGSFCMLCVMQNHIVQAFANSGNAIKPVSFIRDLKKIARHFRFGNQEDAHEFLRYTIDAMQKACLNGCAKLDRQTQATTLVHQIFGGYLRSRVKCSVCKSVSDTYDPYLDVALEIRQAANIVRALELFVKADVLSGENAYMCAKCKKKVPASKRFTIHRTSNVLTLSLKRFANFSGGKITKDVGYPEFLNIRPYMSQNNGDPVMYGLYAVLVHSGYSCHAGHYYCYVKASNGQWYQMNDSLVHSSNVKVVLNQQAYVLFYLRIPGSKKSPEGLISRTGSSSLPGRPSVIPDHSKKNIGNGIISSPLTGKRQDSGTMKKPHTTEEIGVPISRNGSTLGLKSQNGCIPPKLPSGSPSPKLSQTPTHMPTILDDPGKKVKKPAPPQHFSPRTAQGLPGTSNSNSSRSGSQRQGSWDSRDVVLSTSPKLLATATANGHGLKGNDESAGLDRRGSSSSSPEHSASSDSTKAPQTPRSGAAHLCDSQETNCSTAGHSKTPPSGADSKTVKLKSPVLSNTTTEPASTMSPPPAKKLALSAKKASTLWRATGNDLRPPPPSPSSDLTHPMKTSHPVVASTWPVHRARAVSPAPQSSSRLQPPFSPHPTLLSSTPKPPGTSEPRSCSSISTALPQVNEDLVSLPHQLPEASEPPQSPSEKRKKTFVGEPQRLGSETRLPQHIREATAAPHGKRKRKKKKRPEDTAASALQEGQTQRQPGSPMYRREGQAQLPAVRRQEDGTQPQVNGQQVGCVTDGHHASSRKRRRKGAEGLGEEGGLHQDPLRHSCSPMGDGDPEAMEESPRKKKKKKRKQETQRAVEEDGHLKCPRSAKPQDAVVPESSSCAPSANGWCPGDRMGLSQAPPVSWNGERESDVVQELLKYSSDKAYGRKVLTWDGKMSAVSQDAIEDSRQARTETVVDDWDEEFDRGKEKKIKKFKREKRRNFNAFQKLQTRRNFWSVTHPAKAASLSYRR
Chain of UniProt O00507 (O00507 whole entry): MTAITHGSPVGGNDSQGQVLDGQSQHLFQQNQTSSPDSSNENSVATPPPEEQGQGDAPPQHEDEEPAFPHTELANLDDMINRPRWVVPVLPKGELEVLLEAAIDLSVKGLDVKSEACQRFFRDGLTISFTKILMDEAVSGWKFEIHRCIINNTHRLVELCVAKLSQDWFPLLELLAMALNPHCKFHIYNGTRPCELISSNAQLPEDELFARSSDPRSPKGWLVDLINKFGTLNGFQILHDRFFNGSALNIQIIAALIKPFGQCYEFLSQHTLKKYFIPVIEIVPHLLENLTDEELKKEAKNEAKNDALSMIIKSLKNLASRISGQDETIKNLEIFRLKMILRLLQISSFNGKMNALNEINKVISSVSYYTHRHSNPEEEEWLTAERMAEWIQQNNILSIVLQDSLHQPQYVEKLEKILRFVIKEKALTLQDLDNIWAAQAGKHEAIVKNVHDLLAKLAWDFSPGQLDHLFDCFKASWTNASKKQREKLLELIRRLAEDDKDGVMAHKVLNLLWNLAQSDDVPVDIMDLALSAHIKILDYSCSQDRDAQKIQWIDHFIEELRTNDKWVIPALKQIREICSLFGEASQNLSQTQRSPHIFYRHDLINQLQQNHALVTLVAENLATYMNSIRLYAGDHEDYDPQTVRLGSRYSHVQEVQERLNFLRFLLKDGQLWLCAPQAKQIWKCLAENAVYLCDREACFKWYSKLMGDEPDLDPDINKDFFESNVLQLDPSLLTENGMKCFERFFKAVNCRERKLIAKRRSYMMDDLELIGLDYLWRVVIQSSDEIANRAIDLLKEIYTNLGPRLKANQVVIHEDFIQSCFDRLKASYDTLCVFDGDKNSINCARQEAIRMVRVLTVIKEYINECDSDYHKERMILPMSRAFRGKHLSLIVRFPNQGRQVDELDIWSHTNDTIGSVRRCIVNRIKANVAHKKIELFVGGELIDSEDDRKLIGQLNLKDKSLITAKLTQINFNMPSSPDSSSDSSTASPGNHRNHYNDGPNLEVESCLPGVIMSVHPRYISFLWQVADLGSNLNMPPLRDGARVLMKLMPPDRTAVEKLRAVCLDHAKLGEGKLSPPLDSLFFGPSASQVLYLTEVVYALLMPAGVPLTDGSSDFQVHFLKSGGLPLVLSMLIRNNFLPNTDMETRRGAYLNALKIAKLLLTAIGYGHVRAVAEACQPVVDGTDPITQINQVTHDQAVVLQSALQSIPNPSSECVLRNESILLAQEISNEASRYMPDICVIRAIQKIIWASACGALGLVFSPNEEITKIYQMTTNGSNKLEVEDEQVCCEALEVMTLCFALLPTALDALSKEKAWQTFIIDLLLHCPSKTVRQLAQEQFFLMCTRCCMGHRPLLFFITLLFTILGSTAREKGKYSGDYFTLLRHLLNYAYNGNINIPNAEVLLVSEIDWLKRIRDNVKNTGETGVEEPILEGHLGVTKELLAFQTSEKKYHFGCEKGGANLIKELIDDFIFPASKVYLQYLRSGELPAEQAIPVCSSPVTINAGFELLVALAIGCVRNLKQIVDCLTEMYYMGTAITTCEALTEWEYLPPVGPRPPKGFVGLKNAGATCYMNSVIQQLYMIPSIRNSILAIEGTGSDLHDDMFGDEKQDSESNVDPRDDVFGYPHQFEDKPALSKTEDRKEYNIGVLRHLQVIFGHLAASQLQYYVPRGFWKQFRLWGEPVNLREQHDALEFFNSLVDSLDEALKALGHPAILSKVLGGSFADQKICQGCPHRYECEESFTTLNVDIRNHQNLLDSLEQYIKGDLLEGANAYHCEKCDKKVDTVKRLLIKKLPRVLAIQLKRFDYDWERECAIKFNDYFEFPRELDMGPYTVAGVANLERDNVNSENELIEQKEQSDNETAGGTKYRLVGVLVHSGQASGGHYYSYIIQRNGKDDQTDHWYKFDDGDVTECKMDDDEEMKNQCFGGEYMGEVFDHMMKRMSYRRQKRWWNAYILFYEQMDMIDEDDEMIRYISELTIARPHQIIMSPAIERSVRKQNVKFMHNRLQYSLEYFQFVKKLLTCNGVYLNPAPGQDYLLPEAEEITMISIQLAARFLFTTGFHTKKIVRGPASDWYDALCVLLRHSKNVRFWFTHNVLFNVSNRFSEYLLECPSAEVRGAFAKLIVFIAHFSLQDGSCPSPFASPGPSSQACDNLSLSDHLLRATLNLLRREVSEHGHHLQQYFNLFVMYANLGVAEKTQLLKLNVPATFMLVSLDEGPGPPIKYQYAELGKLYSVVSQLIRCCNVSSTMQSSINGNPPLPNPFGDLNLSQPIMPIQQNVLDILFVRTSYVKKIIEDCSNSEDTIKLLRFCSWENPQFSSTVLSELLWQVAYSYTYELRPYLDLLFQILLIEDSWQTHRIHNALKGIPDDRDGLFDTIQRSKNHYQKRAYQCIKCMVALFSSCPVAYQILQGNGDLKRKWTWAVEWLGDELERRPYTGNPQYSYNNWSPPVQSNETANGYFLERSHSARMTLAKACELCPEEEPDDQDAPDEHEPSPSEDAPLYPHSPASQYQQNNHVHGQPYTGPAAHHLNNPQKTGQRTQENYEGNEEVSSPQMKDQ
Chain of UniProt Q5VVQ6 (Q5VVQ6 whole entry): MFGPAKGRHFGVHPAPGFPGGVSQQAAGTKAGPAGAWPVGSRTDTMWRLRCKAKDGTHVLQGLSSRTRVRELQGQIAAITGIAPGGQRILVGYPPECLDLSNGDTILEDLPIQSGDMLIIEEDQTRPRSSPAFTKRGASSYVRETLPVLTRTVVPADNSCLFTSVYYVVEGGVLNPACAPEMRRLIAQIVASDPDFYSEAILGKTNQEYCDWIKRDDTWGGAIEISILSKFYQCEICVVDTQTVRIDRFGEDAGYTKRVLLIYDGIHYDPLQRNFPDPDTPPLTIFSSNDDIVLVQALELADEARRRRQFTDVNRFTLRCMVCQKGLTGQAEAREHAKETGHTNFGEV
Chain of UniProt P09936 (P09936 whole entry, looked up): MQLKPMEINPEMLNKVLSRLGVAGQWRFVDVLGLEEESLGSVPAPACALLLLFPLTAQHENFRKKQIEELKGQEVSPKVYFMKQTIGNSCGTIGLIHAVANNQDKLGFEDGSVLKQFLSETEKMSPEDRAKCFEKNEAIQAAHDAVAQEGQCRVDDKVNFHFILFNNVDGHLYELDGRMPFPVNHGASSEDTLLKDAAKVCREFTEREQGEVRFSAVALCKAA
Chain of UniProt Q5T2D3 (Q5T2D3 whole entry): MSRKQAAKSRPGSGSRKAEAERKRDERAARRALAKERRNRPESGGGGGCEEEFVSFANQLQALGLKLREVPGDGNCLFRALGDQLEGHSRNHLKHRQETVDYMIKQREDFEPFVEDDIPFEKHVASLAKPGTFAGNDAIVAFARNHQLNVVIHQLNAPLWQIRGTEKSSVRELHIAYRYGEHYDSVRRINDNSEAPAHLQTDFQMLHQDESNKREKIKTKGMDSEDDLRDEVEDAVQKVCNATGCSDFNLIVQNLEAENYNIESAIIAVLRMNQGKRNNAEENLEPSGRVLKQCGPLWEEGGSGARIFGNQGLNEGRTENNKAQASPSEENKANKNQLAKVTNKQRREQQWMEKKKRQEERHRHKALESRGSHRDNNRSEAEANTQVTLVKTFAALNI
As to OTUD6B (UniProt Q8N6M0), the “log2 ratio of Biotin-Ahx-Ub-VS probe labelling” value (“log2 ratio” below) was -0.48 (inactive).
For USP15 (UniProt Q9Y4E8), the “log2 ratio” value is -0.378 (inactive).
For the target USP42 (UniProt Q9H9J4), the “log2 ratio” value was -0.218 (inactive).
In the case of UniProt Q5T2D3, the “log2 ratio” value is -0.924 (inactive).
Consider OTUD7B (UniProt Q6GQQ9), for which the “log2 ratio” value is -0.251 (inactive).
With EIF3F (UniProt O00303), the “log2 ratio” value is -0.166 (inactive).
Consider OTUD5 (UniProt Q96G74), for which the “log2 ratio” value is -0.377 (inactive).
As for COPS5 (UniProt Q92905), the “log2 ratio” value is 0.159 (inactive).
For UniProt P51784, the “log2 ratio” value is -0.126 (inactive).
With BAP1 (UniProt Q92560), the “log2 ratio” value is -0.142 (inactive).
Regarding USP36 (UniProt Q9P275), the “log2 ratio” value is -0.0906 (inactive).
As to USP22 (UniProt Q9UPT9), the “log2 ratio” value is -0.616 (inactive).
Consider UniProt O00487, for which the “log2 ratio” value was 0.00332 (inactive).
Consider USP10 (UniProt Q14694), for which the “log2 ratio” value is -0.0833 (inactive).
In the case of USP47 (UniProt Q96K76), the “log2 ratio” value is -0.175 (inactive).
The value for ALG13 (UniProt Q9NP73) was 0.188 (inactive); that for USP4 (UniProt Q13107) was -0.146 (inactive); that for USP54 (UniProt Q70EL1) was -0.396 (inactive).
For the target USP48 (UniProt Q86UV5), the “log2 ratio” value is -0.22 (inactive).
The value for USP19 (UniProt O94966) was -0.376 (inactive); that for EIF3H (UniProt O15372) was 0.0752 (inactive).
UniProt Q8TE49: the “log2 ratio” value was -0.249 (inactive).
The result for UCHL3 (UniProt P15374) reads 0.027 (inactive); that for OTUD4 (UniProt Q01804), -0.294 (inactive).
As to UCHL5 (UniProt Q9Y5K5), the “log2 ratio” value was -0.166 (inactive).
Turning to UniProt O00507, the “log2 ratio” value is -0.733 (inactive).
On to USP39 (UniProt Q53GS9), for which the “log2 ratio” value was 0.0278 (inactive).
The result for UCHL1 (UniProt P09936) reads -0.746 (inactive).
The value for USP14 (UniProt P54578) was -0.184 (inactive).
As for YOD1 (UniProt Q5VVQ6), the “log2 ratio” value is -0.311 (inactive).
With USP28 (UniProt Q96RU2), the “log2 ratio” value was -0.413 (inactive).
Regarding USP7 (UniProt Q93009), the “log2 ratio” value was -0.135 (inactive).
As for FAM105A (UniProt Q9NUU6), the “log2 ratio” value was -0.739 (inactive).
As for USP16 (UniProt Q9Y5T5), the “log2 ratio” value is -0.298 (inactive).
As for USP46 (UniProt P62068), the “log2 ratio” value was -0.141 (inactive).
UniProt Q9UGI0: the “log2 ratio” value was -0.149 (inactive).
The value for USP24 (UniProt Q9UPU5) was -0.396 (inactive).
As to USP9X (UniProt Q93008), the “log2 ratio” value is -0.16 (inactive).
For the target ATXN3 (UniProt P54252), the “log2 ratio” value was -0.301 (inactive).
The value for USP5 (UniProt P45974) was -0.246 (inactive).
